# Test system: T1, IKK-epsilon
# T1 construct: gene IKBKE
# Settings: Compound Concentration (nM):1000
# 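Further: KINOMEscan scanMAX binding as percent activity remaining versus control; lower means stronger binding.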
row,Structure (SMILES),Percent Control [%]
1,COc1ccc2c(-c3ccnc(Nc4cccc(OC(F)(F)F)c4)n3)cnn2n1 [GW810372X],62
2,CCS(=O)(=O)c1ccc(OC)c(Nc2ncc(-c3cccc(OC)c3)o2)c1 [GW580509X],100
3,CC1=C(C(=O)Nc2ccc3[nH]ncc3c2)C(c2ccc3ccccc3c2)CC(=O)N1 (stereo not drawn) [GSK270822A],87
4,COc1cccc(-c2c[nH]c3c(N/N=C/c4ccncc4)ncnc23)c1 [GW814408X],100
5,Cl.O=C(Nc1ccc(Oc2ccc3[nH]c(NC(=O)c4ccco4)nc3c2)cc1)Nc1cc(C(F)(F)F)ccc1F [GW683134A],100
6,COC(=O)Nc1nc2ccc(Oc3ccc(NC(=O)Nc4cc(C(F)(F)F)ccc4F)cc3)cc2s1.Cl [GW693917A],71
7,COc1cc(N2CCN(C(C)C)CC2)ccc1Nc1nc(Nc2ccc(F)cc2C(=O)NC[C@@H](O)CO)c2cc[nH]c2n1 [GSK1392956A],78
8,COc1cc2ncn(-c3cc(O[C@H](C)c4ccccc4Cl)c(C(N)=O)s3)c2cc1OC [GSK237701A],81
9,Cl.c1ccc(Cc2nc3ccc(Nc4ncnc5ccccc45)cc3[nH]2)cc1 [GR269666A],100
10,COc1cc(C)c(N(C)C(=O)CN(C)C)cc1Nc1nc(Nc2cccc(F)c2C(N)=O)c2cc[nH]c2n1 [GSK2219385],61
11,NS(=O)(=O)c1ccc(N/N=C2\C(=O)Nc3ccc(C(=O)NCCc4c[nH]cn4)cc32)cc1 [GW300660X],100
12,CCS(=O)(=O)c1ccc(OC)c(Nc2ncc(-c3cccc(F)c3)o2)c1 [GW621970X],98
13,CN(C)CCNC(=O)Nc1ccc(N(C)c2ccnc(Nc3ccc(CS(C)(=O)=O)cc3)n2)cc1.Cl [GW830900A],100
14,COc1cc(/C=N/Nc2ncnc3[nH]ncc23)ccc1O [GW578748X],81
15,COc1ccc2cc(-c3c(-c4ccncc4)nc(-c4ccc(S(C)(=O)=O)cc4C)n3C)ccc2c1 [SB-633825],82
16,COc1ccc(COc2ccc(Cc3cnc(N)nc3N)cc2OC)cc1 [GW632580X],86
17,COc1cccc(-n2ncc3c(N/N=C/c4ccncc4)ncnc32)c1 [GW784752X],100

row,Structure (SMILES),Percent Control [%]
1,CN(C)c1cc2c(Nc3ccc4c(cnn4Cc4ccccc4)c3)ncnc2cn1 [GW282974X],76
2,Cc1cc(O)cc(C)c1/C=C/c1cncc(C(N)=O)c1 [GW435821X],90
3,NS(=O)(=O)c1ccc(N/N=C2\C(=O)Nc3ccc(-c4cnco4)cc32)cc1 [GW276655],82
4,O=C(Nc1n[nH]c2nc(-c3ccc(O)cc3)c(Br)cc12)C1CC1 [SB-725317],84
5,NS(=O)(=O)c1ccc(Nc2ncc(-c3ccccc3)o2)cc1 [GW572399X],78
6,Cl.O=C(O[C@H]1CN[C@H](C#Cc2cc3ncnc(Nc4ccc5c(cnn5Cc5ccccc5)c4)c3s2)C1)N1CCOCC1 [GSK200398A],100
7,COc1ccccc1-c1cc(/C=C2\C(=O)Nc3ncc(Br)cc32)cc(Br)c1O [GW442130X],100
8,CC1=C(C(=O)Nc2ccc3[nH]ncc3c2)C(c2ccc(Cl)c(Cl)c2)CC(=O)N1 (stereo not drawn) [GSK299115A],100
9,COc1cc2ncnc(Nc3ccc4c(cnn4Cc4ccccc4)c3)c2cc1OC.Cl [GW282449A],100
10,O=C1Nc2ccc(C(=O)c3ccco3)cc2C1=Cc1cc(Cl)c(O)c(Cl)c1 [GW406108X],30
11,CC(C)COC(=O)c1ccc2c(c1)/C(=C/Nc1ccc(S(N)(=O)=O)cc1)C(=O)N2 [GW416981X],16
12,Cl.O=S1CCN(Cc2ccc(-c3ccc4ncnc(Nc5ccc(OCc6ccccc6)c(F)c5)c4c3)o2)CC1 [GW576924A],100
13,CCn1c(-c2nonc2N)nc2c(C#CC(C)(C)O)nc(OCCNC)cc21.Cl [GSK949675],73
14,COc1cc(C=NNc2ncnc3c2cnn3-c2ccccc2)ccc1O [GW513184X],100
15,Cl.O=C(Nc1ccc(Oc2ccc3[nH]c(NC(=O)c4ccccc4)nc3c2)cc1)Nc1cc(C(F)(F)F)ccc1F [GW709042A],86
16,Nc1ncnc2occ(-c3ccc(NC(=O)Nc4cc(C(F)(F)F)ccc4F)cc3)c12 [GW770249X],69

# Source: paper PMC7826789 (International Journal of Molecular Sciences, 2021)
